Data from PubChem BioAssay (EPA / NIEHS).
“And” between values parts separate entries of the source, which are not always exact repeats. Identical values can stand only once. Where a structure was tested more than once in an assay, its records may differ in their call. The source made the active and inactive calls. Rule for the calls: active = hit-call score of the fitted dose curve at least 0.9, where 1 is the maximum; inactive = score below 0.9.

Assay: ATG_RORE_CIS: Attagene CIS-FACTORIAL HepG2 Assay for human RAR-related Orphan Receptor Element (RORE) (AID 2282959)
Details: HepG2 Attagene cis-factorial RORE reporter, mRNA; actives raise or lower the signal
Description: ATG_CIS is a cell-based, multiplexed-readout assay that uses HepG2, a human liver cell line, with measurements taken at 24 hours after chemical dosing in a 24-well plate.ATG_RORE_CIS is one of 52 assay component(s) measured or calculated from the ATG_CIS assay. It is designed to make measurements of mRNA induction, a form of inducible reporter, as detected with fluorescence intensity signals by Reverse transcription polymerase chain reaction (RT-PCR) and Capillary electrophoresis technology.Data from the assay component ATG_RORE_CIS was analyzed into 1 assay endpoint. This assay endpoint, ATG_RORE_CIS, was analyzed with bidirectional fitting relative to DMSO as the negative control and baseline of activity. Using a type of inducible reporter, measures of mRNA for gain or loss-of-signal activity can be used to understand the reporter gene at the transcription factor-level as they relate to the gene RORA and RORB and RORC. Furthermore, this assay endpoint can be referred to as a primary readout, because this assay has produced multiple assay endpoints where this one serves a reporter gene function. To generalize the intended target to other relatable targets, this assay endpoint is annotated to the nuclear receptor intended target family, where the subfamily is orphan.
Human liver HepG2 cells are transiently transfected with multiple reporter transcription units (MRTUs) in 6-well plates using FuGene 6 reagent (Roche; 3 ml FuGene/1 mg DNA). The MRTU constructs are regulated by a cis-regulating element (promoter). […] A major difference between the CIS and TRANS system is that in CIS activities of endogenous TFs are measured, whereas the TRANS assay evaluates changes in activities of exogenous, chimeric NR-Gal4 proteins. […] At the end of 24 hour incubation, total RNA was isolated using TriZol reagent (Invitrogen). The isolated RNA is then reverse-transcribed using oligo(dT) primer and Mo-MLV reverse transcriptase (Invitrogen) with DNAse I (Ambion) treatment for 30 min. The one-tenth of the produced cDNA was amplified by PCR using Taq DNA polymerase (Invitrogen) and two reporter sequence-specific primers. The PCR products were fluorescently labeled by primer extension with 6-arboxyfluorescein (6-FAM) 5'-labeled reporter sequence-specific primer (2 min at 95 C, 20 s at 68 C and 10 min at 72 C) and these products were digested with 5U of HpaI (New England Biolabs) for 2h at 37 C. The fragments were purified using Qiaquick PCR columns (Qiagen), analyzed on an ABI 3130xL genetic analyzer (Applied Biosystems) with peak positions identified by using a set of X-rhodamine (ROX)-labeled MapMarker1000 molecular weight standards (BioVentures). The raw capillary electrophoresis data was processed using Attagraph software (Attagene).

SMILES	AC50	outcome
CCC(C)Nc1c([N+](=O)[O-])cc(C(C)(C)C)cc1[N+](=O)[O-] (stereo not given)	24.1 µM (active)	–
CC(C)(C)C(O)/C(=C\c1ccc(Cl)cc1Cl)n1cncn1 (stereo not given)	–	inactive
O=C1c2ccccc2C(=O)N1SC(Cl)(Cl)Cl	–	inactive
COP(=S)(OC)Oc1ccc([N+](=O)[O-])cc1	–	inactive
Oc1cc(Cl)ccc1Oc1ccc(Cl)cc1Cl	12.7 µM (active) and 15.1 µM (active) and 15.8 µM (active)	inactive
O=[N+]([O-])c1c(Cl)c(Cl)c(Cl)c(Cl)c1Cl	10.7 µM (active)	–
CNC(=O)Oc1ccccc1OC(C)C	–	inactive
CCS(=O)(=O)c1cccnc1S(=O)(=O)NC(=O)Nc1nc(OC)cc(OC)n1	–	inactive
O=S(=O)(O)C(F)(F)C(F)(F)C(F)(F)C(F)(F)C(F)(F)C(F)(F)C(F)(F)C(F)(F)F	133 µM (active)	inactive
CCN(CC)C(=O)SCc1ccc(Cl)cc1	19 µM (active)	–
O=C(NC(=O)c1c(F)cccc1F)Nc1ccc(OC(F)(F)C(F)OC(F)(F)F)c(Cl)c1 (stereo not given)	–	inactive
O=C(Nc1ccccc1)Nc1cnns1	–	inactive
OCCOc1ccccc1	–	inactive
N#Cc1c(Cl)c(Cl)c(Cl)c(C#N)c1Cl	–	inactive
O=C(O)CCCOc1ccc(Cl)cc1Cl	–	inactive
CNC(=O)Oc1cccc(N=CN(C)C)c1	90.4 µM (active)	–
CCC(C)(NC(=O)c1cc(Cl)c(C)c(Cl)c1)C(=O)CCl (stereo not given)	–	inactive
Cc1cc(C)nc(NC(=O)NS(=O)(=O)c2ccccc2C(=O)OC2COC2)n1	–	inactive
CC1(C)C(C=C(Cl)Cl)C1C(=O)OC(C#N)c1ccc(F)c(Oc2ccccc2)c1 (stereo not given)	–	inactive

SMILES	AC50	outcome
[2H]C1([2H])[n+]2ccccc2-c2cccc[n+]2C1([2H])[2H]	–	inactive
CCOC1Oc2ccc(OS(C)(=O)=O)cc2C1(C)C (stereo not given)	–	inactive
Cc1[nH]c(=O)n(C(C)(C)C)c(=O)c1Cl	–	inactive
CC(C)OC(=O)Nc1cccc(Cl)c1	–	inactive
CCCN(CCOc1c(Cl)cc(Cl)cc1Cl)C(=O)n1ccnc1	–	inactive
COc1cc(OC)nc(NC(=O)NS(=O)(=O)c2cc(NC=O)ccc2C(=O)N(C)C)n1	–	inactive
COc1nn(CSP(=S)(OC)OC)c(=O)s1	–	inactive
CC1(c2ccc(Oc3ccccc3)cc2)OC(=O)N(Nc2ccccc2)C1=O (stereo not given)	–	inactive
COP(=O)(OC)OC=C(Cl)Cl	–	inactive
N#CN	–	inactive
CCCN(CCC)c1c([N+](=O)[O-])cc(C(F)(F)F)cc1[N+](=O)[O-]	–	inactive
O=[N+]([O-])/N=C1\NCCN1Cc1ccc(Cl)nc1	–	inactive
COP(=S)(OC)Oc1ccc(SC)c(C)c1	53.7 µM (active)	–
C[C@H]1[C@H](c2ccc(Cl)cc2)SC(=O)N1C(=O)NC1CCCCC1	17.5 µM (active)	–
CCc1ccc(C(=O)NN(C(=O)c2cc(C)cc(C)c2)C(C)(C)C)cc1	–	inactive
CC(C)N(C(=O)COc1nnc(C(F)(F)F)s1)c1ccc(F)cc1	–	inactive
CCOc1nc(NC)nc(NC(=O)NS(=O)(=O)c2ccccc2C(=O)OC)n1	–	inactive
CCC(C)(C)C(=O)OC1=C(c2ccc(Cl)cc2Cl)C(=O)OC12CCCCC2	–	inactive
CN1CSC(=S)N(C)C1	–	inactive
